Compounds without any hit were thinned out: in the full panel of roughly 83,000, 20% have a hit.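 In brief: 96-well plates, 48 h treatment, single concentration, percent growth endpoint.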 Values without a mark were called inactive. Active and inactive are the calls of the source. How the source made its calls: active means growth percent below 10; inactive means the rest.

The assay relates to HL-60(TB) leukemia. Kind of assay: NCI-60 one-dose screen, 48 h (100 = growth as untreated, 0 = no growth, -100 = all killed). As to conditions: 10 µM unless noted.
For the molecule `CC(=O)Cc1nsc(NC(=O)c2ccoc2COc2ccccc2)n1`, the growth is 98.5%.
Consider `CC(=O)OC1Oc2ccccc2-c2oc(=O)c(-c3ccc(F)cc3)cc21` (stereo not given), for which the growth is 97.3%.
The figure for `O=C(CCl)Oc1ccc(-c2ccccc2)c(Br)c1` is 105%.
For `CCOC(=O)c1nnn(-c2no[n+]([O-])c2-c2ccc(OC)cc2)c1COc1cccc2cccnc12`, the growth was -18.3% (active).
With `COc1ccc(-n2nc(C)c3c(Nc4ccc(NC(=O)Nc5cc(C(F)(F)F)ccc5F)cc4)ncnc32)cc1` the figure was 45.8%; with `COc1ccc(C2OCC(C)(C)CO2)cc1OC`, 100%.
Turning to `COC(=O)C(N)CC(C)C` (stereo not given), the growth is 94.6%.
With `NC(=O)c1cc(I)ccc1NC(=O)COc1ccc(Cl)cc1Cl` the figure was 76.9%; with `CC1(C)CC[C@]2(C(=O)N3CCOCC3)CC[C@]3(C)C(=CC[C@@H]4[C@@]5(C)CC[C@H](OC(=O)c6cccnc6)C(C)(C)[C@@H]5CC[C@]43C)[C@@H]2C1`, 45.4%.
As to `Nc1nccc(Nc2ccccc2)n1`, the growth is 105%.
`COc1ccc(-c2cc(Nc3ccnc(N4CCOCC4)n3)on2)cc1`: the growth is -29.9% (active).
With `O=c1c2sc3ncc(Cl)cc3c2nnn1-c1cccc(Cl)c1` the figure was 91.8%; with `N#C/C(=C/c1c(O)ccc2ccccc12)C(N)=O`, 103%; with `N#Cc1ncc(-c2ccc(C(F)(F)F)cc2)c(NCc2cc(C(F)(F)F)cc(C(F)(F)F)c2)n1`, -0.911% (active).
Take `CCSc1nnc(NC(=O)Cc2ccc(Cl)cc2)s1`: the growth was 96.8%.
As to `Nc1nc(Nc2cccc(F)c2)nc2ccccc12`, the growth is 28.6%.
Turning to `Nc1no[n+]([O-])c1-c1nnc2c(n1)-c1ccccc1C2=O`, the growth is 13.1%.
Take `CC(C)(C)n1cc(-c2ccnc(NCCNS(=O)(=O)c3ccc(C(F)(F)F)cc3)c2)c(-c2ccccc2)n1`: the growth is 83.9%.
Consider `O=C(O)c1cn(C2CC2)c2cc(N3CCN(Cc4ccc5ccccc5c4O)CC3)c(F)cc2c1=O`, for which the growth is 69.7%.
With `CC1=C([Se]CC(OC(=O)CC[Se]c2ccccc2)C(=O)NC(C)(C)C)C(=O)c2ccccc2C1=O` (stereo not given) the figure was -43.2% (active).
With `CCc1ccc(C2=NN(c3ccc(S(C)(=O)=O)cc3)C(=O)CC2)cc1` the figure was 6.73% (active); with `O=C1NC(=O)/C(=C\c2ccccc2)C2=C1CCCC2`, -33.3% (active); with `C=C1C(=O)O[C@H]2[C@H]1CC/C(Cn1cc(-c3cccc(Cl)c3)nn1)=C\CC[C@@]1(C)O[C@@H]21`, -24.9% (active).
Turning to `NC(=O)c1ccccc1OCC(=O)Nc1ccc(Cl)c(Cl)c1`, the growth is 86.4%.
With `CC1CCC(C(C)(C)[N+](C)(C)C)CC1` (stereo not given), the growth is 104%.
As to `CC1CCCCN1S(=O)(=O)c1ccc(CN=C=S)cc1` (stereo not given), the growth was 75.9%.
On to `N#Cc1c(-c2ccc(Cl)cc2)nc(N/N=C/c2cccc(Br)c2)nc1N1CCOCC1`, for which the growth is 40.6%.
In the case of `Cc1ccc(S(=O)(=O)NCN2C(=O)c3ccccc3C2=O)cc1`, the growth is 106%.
Consider `O=C1c2cc3c(cc2-c2c1c1ccc(F)cc1c(=O)n2CCCNCCO)OCO3`, for which the growth was -58.1% (active).
With `CCOC(=O)C1CN(Cc2ccccc2)C(=O)C1=O` (stereo not given) the figure was 7.35% (active); with `Nc1ccc2cc3ccc(N)cc3nc2c1`, 110%; with `COC(=O)c1c2c(c(C)[n+]([O-])c1C)C(=O)C=C(NCc1ccc(Br)cc1)C2=O`, -19.4% (active).
As for `CC1(O)CCCCC1O` (stereo not given), the growth was 107%.
For `COC(=O)c1c2c(c[n+]([O-])c1C)C(=O)C(NCc1ccccc1)=CC2=O`, the growth was -34.5% (active).
For `O=C(N/N=C/c1c(Cl)cccc1Cl)c1ccccc1Nc1cccc(C(F)(F)F)c1`, the growth is 95.3%.
Regarding `Nc1cccc2c1C(=O)c1cccc(NC(=O)c3ccccc3)c1C2=O`, the growth is 1.36% (active).
Turning to `O=S(=O)(NCCNc1cc(-c2cn(-c3ccccc3)nc2-c2cccc(O)c2)ccn1)c1ccc(C(F)(F)F)cc1`, the growth was 8.76% (active).
`O=C1C=Cc2ccccc2/C1=C/c1[nH]c(=O)[nH]c1O`: the growth was 43.3%.
With `CC(c1ccccc1)N1C(=O)CSC1=S` (stereo not given) the figure was -40.6% (active); with `O=C(Cn1cncn1)Nc1ccc(-c2nc3ccccc3s2)cc1`, 102%.

For the origin of these results see PubChem BioAssay (NCI).
